Autofluor counter: compound fluorescence in toxin protease inhibitor counterscreen; hit rate 3.1% among 360,000; compound autofluorescence counterscreen, microsphere flow cytometry; hits give high values; fluorescence intensity (no concentration beside the values); AID 624483; in the data active means fluorescence intensity above about 16000; inconclusive means no clear call, values can overlap the other calls
BoNT-A LC inh2: BoNT/A light chain protease inhibitors, primary screen, biochemical, flow cytometry, MLPCN library | Botulinum neurotoxin type A light chain protease (Clostridium botulinum A str. ATCC 3502) | multiplex microsphere protease substrate cleavage | inhibition, % at 10 µM | hit rate 0.17% among 360,000 | AID 588499, 2011; further: plate controls were buffer without enzyme for full effect and enzyme alone for no effect
FBA Mtb inh: Mtb FBA enzyme inhibitors, primary screen, biochemical, fluorescence, strain H37Rv | Fructose-bisphosphate aldolase (Mycobacterium tuberculosis (strain ATCC 25618 / H37Rv)), … | purified M. tuberculosis FBA, fluorescence read-out | inhibition, % at 1 µM | hit rate 2.3% among 360,000; in the data active means inhibition above about 27%;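 further: 0% = vehicle and 100% = reference inhibitor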
Target sequence (P9WQA3 whole entry, looked up): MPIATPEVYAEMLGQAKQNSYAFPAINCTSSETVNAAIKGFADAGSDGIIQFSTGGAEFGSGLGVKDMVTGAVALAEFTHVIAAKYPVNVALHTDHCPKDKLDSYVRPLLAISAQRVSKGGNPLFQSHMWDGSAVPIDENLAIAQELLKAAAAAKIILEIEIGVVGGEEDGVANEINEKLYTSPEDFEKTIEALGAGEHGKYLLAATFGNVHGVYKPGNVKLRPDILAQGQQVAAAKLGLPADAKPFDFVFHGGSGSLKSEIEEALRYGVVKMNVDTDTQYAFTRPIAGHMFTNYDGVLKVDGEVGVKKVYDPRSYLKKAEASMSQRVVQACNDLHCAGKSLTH
BoNT-F LC inh: BoNT/F light chain protease inhibitors, primary screen, biochemical, flow cytometry, MLPCN library | Multiplex microsphere protease cleavage assay | inhibition, % at 10 µM | hit rate 0.22% among 360,000 | AID 588497, 2011; in the data active means inhibition above about 35%, passing the limit was not always enough; inconclusive means no clear call, values can overlap the other calls; further: plate controls were buffer without enzyme for full effect and enzyme alone for no effect
GDH-TPI inh: GDH-TPI coupling enzyme inhibitors, primary screen, artefact control for M. tuberculosis FBA inhibitor project, biochemical, absorbance, full deck; GDH-TPI coupled enzyme counterscreen, NADH absorbance; inhibition, % at 4.8 µM; hit rate 1.2% among 360,000; in the data active means inhibition above about 30%;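 further: 0% = DMSO wells and 100% = wells lacking the enzyme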
Anthrax LF prot: Bacillus anthracis LF protease inhibitors, primary screen, biochemical, multiplex microsphere, MLPCN library. Lethal factor (Bacillus anthracis), P15917. multiplex microsphere protease cleavage assay. inhibition, % at 10 µM. hit rate 0.12% among 360,000; further: plate controls were buffer without enzyme for full effect and enzyme alone for no effect
BoNT-A LC CP1: BoNT/A light chain protease inhibitors, confirmation, biochemical, flow cytometry, cherry pick 1 | inhibition, % at 10 µM | AID 602139, 2011 | hit rate 3% among 720 | shares compounds with BoNT-F LC inh | multiplex microsphere protease assay; in the data active means inhibition above about 32%
BoNTF LC inh 1: BoNT/F light chain protease inhibitors, confirmation, biochemical, flow cytometry, cherry pick 1. inhibition, % at 10 µM. 720 tested, under 10 active. multiplex microsphere protease cleavage assay. AID 602140, 2011. shares compounds with BoNT-F LC inh; call rule not given here
Anthrax LF CP1: Bacillus anthracis LF protease inhibitors, confirmation, biochemical, multiplex microsphere, cherry pick 1 | shares compounds with BoNT-F LC inh | multiplex microsphere protease cleavage assay | inhibition, % at 10 µM | 720 tested, under 10 active | AID 602142, 2011; call rule not given here
Starred values were filed as active, the others as inactive; ? = inconclusive; . = not tested or not shown; + = active, no number. Rows were chosen to be rich in hits. Some 6.6% of all compounds tested hit in one or more screens of this group. Unless noted, no stated cut-off is given here; in the data, active means inhibition above about 30%; inconclusive means no clear call, values can overlap the other calls; inactive means below that.

SMILES | Autofluor counter | BoNT-A LC inh2 | FBA Mtb inh | BoNT-F LC inh | GDH-TPI inh | Anthrax LF prot | BoNT-A LC CP1 | BoNTF LC inh 1 | Anthrax LF CP1
CCC(=O)NCc1ccc2[nH]c(C)cc2c1 | 5156 | 5 | 4 | -21 | 3 | -4 | -1 | -6 | 2
COC(=O)[C@]1(Cc2ccccc2)N[C@H](c2ccc(-c3ccccc3)cc2)[C@@H]2C(=O)N(C)C(=O)[C@@H]21 | 4302 | 0 | 3 | -11 | -6 | -1 | . | . | .
COCCNC(=O)c1cc2c(=O)n3cccc(C)c3nc2n1C | 5992 | 0 | 19 | -5 | 9 | 2 | . | . | .
COc1ccc(C(=O)Nc2nc(-c3ccc([N+](=O)[O-])cc3)c(-c3ccc(OC)cc3)s2)cc1 | 7771 | 38* | 0 | 22 | -3 | 33* | 14 | 9 | 12
COc1ccc(S(=O)(=O)N(C)C)cc1NC(=O)CCNC(=O)c1ccco1 | 3795 | 0 | -6 | 41* | -7 | 6 | 0 | -3 | 2
CCC(=O)Nc1cccc(-c2cc3ccccc3oc2=O)c1 | 1983 | 0 | 1 | 0 | 23 | -2 | . | . | .
COc1cc(NC(=O)c2c(OC)cccc2OC)ccc1NC(=O)c1cc2ccccc2o1 | 3480 | -2 | 2 | -39 | 20 | 32* | 1 | -1 | 0
O=C1CNCc2[nH]c3ccccc3c2N1c1ccccc1 | 9946 | 33* | 0 | -8 | 5 | 21 | 0 | -10 | -3
Cc1ccc(N(CC(=O)NCc2ccccn2)S(=O)(=O)c2ccccc2)cc1C | 3047 | -4 | 1 | 4 | 0 | 16 | . | . | .
Brc1cccc(OCCCCN2CCCCC2)c1 | 2936 | 4 | 5 | 35* | 3 | -2 | 0 | 5 | 3
O=[N+]([O-])c1ccc(N2CCN(c3ccccn3)CC2)c(Cl)c1 | 3825 | 1 | -5 | -13 | 4 | -1 | . | . | .
O=C(Nc1cccc(C(F)(F)F)c1)c1sc(Cl)nc1C(F)(F)F | 3457 | 0 | 2 | 40* | -5 | 33* | 1 | -3 | -2
COc1ccc(NS(=O)(=O)c2cccc(C(=O)Nc3ccccc3C(=O)O)c2)cc1 | 4460 | -1 | 3 | ? | -1 | 3 | -1 | -2 | 4
Cc1cccc(C2=NN(c3ccccc3)[C@@H](C(=O)N3CCOC3=O)[C@@H]2c2ccccc2)c1 | 3769 | 0 | 9 | -2 | 11 | -5 | . | . | .
Cc1cc2cc(CNC(=O)CCC(=O)O)ccc2[nH]1 | 5908 | 0 | -1 | -5 | 3 | -10 | -1 | -5 | -2
CCOC(=O)C1CCN(CC(=O)c2c(C)n(C)c3ccc(OC)cc23)CC1 | 3128 | -2 | 2 | 39* | 1 | -11 | 2 | 2 | 3
CCN1CCN(C(=O)CCc2nnc3ccc(N4CCN(c5cccc(OC)c5)CC4)nn23)CC1 | . | . | 0 | . | 6 | . | . | . | .
CC(=O)NC(CC(=O)OCC(=O)N1CCc2ccccc21)c1ccccc1 (configuration not stated) | 4386 | -2 | -1 | -11 | -8 | 2 | . | . | .
Cn1cc(CC(=O)NCCCN2CCCC2)c2ccccc21 | 3978 | 4 | 0 | 36* | -2 | 8 | 1 | -2 | 0
CC(=O)NCc1ccc2[nH]c(C)cc2c1 | 5001 | 2 | 3 | -8 | 5 | -10 | 0 | -1 | -4
Cc1ccc2cc3cc(C(=O)NCCN4CCOCC4)oc3nc2c1 | 3441 | 1 | 91* | 35* | 48* | 3 | 0 | -2 | -1
O=[N+]([O-])c1ccc(C2=NN(c3ccccc3)C(c3ccco3)C2)cc1 (configuration not stated) | 18109* | 59* | -20 | ? | 5 | 31* | 59* | . | 17
Cc1cc(NC(=O)CSc2nnc(-c3ccncc3)n2C)n(-c2ccccc2)n1 | 7628 | 8 | 1 | ? | 8 | 70* | 1 | 3 | 4
Cc1cc(NC(=O)COc2ccccc2C(N)=O)no1 | 3469 | 0 | 0 | 4 | -5 | -10 | . | . | .
Cc1ccc(-c2nc3cc(Br)cnc3nc2-c2ccc(C)cc2)cc1 | 4410 | 46* | 3 | 7 | -1 | 22 | 24 | 11 | 13
SMILES | Autofluor counter | BoNT-A LC inh2 | FBA Mtb inh | BoNT-F LC inh | GDH-TPI inh | Anthrax LF prot | BoNT-A LC CP1 | BoNTF LC inh 1 | Anthrax LF CP1
COc1ccccc1-c1oc2ccccc2c1-c1ccc2c(c1)OCO2 | 4381 | 0 | 12 | -1 | -1 | -2 | . | . | .
Cc1cc2oc(=O)cc(COC(=O)c3n[nH]c4ccccc34)c2cc1C | 2436 | -1 | 7 | -3 | 7 | -2 | . | . | .
Fc1ccc(-c2nnc(CSc3nnc(-c4cccs4)o3)o2)cc1 | 2606 | 0 | 2 | -5 | 22 | -6 | . | . | .
c1ccc(-c2cnn3c(-c4ccccc4)c(-c4ccccc4)nc3n2)cc1 | 5602 | 37* | -3 | 21 | 3 | 21 | 26 | 23 | 11
Cc1cc(C)c2cc(CN(CCN3CCCC3)C(=O)Nc3ccc(F)cc3)c(=O)[nH]c2c1 | 10627 | 3 | -1 | 62* | 16 | 6 | -5 | -11 | -2
CCN(CC)C(=O)c1ccc(S(=O)(=O)c2ccccc2)cc1 | 3400 | 1 | -1 | 43* | -3 | -1 | -1 | -3 | 0
O=C(Nc1ccc(Nc2ccccc2)cc1)c1c(F)c(F)c(F)c(F)c1F | 3173 | -4 | -1 | -12 | 23 | 40* | 0 | -7 | 1
O=C(Nc1ccc(F)cc1)c1ccc2[nH]c(=O)c(=O)[nH]c2c1 | 5591 | -1 | 2 | -5 | 9 | -1 | . | . | .
CC(OC(=O)CN1C(=O)c2ccccc2C1=O)C(=O)NC1CCCC1 (configuration not stated) | 3431 | 2 | 0 | 4 | -5 | -6 | . | . | .
Cc1ccc(C(=O)N(Cc2ccccc2)C(C)(C)C)cc1C | 2488 | -1 | 1 | 1 | 1 | -1 | . | . | .
COc1ccc(/C=N/NC2=NCCCCC2)c(OC)c1 | 3880 | 0 | 16 | 0 | 3 | -2 | . | . | .
Cc1cc2cc(CNC(=O)c3ccc4c(c3)OCO4)ccc2n1C | 1744 | 65* | -1 | -86 | -1 | -50 | 7 | -11 | 3
Nc1nnnn1/N=C/c1ccccc1OCc1ccc(Cl)cc1 | 4439 | -1 | -1 | -3 | 17 | -3 | . | . | .

High-throughput results from PubChem.
